Laboratory results: PubChem BioAssay AID1159580 (chemical genetic matrix, 2015)
Several values for one entry are separate records, joined by “and”; a condition that tells them apart may be missing. Identical values can stand only once. Among all 5,500 compounds or so, about 2,000 (36%) were called active. Inconclusive results (about 18%) are left out. Cut-off read from the data, not from the text of the source: active = normalized growth mostly below about 0.91 (no sharp cut-off); inconclusive = no clear call, values can overlap the other calls; inactive = mostly above about 0.92. The list shows a part of the results.

Assay: chemical genetic growth profiling, strain panel (AID 1159580);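 note: tested at 20 µM; growth read once vehicle control cultures reached saturation at 30 °C; 1 = growth at the plate median or of vehicle wells; lower values mean less growth of the strain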
Conditions: S. cerevisiae deletion strains, growth OD

Measured: normalized growth

COC(=O)[C@H]1[C@H]2C[C@@H]3c4[nH]c5cc(OC)ccc5c4CCN3C[C@H]2C[C@@H](OC(=O)c2cc(OC)c(OC)c(OC)c2)[C@@H]1OC
inactive: locus YAL013W, strain DEP1, hits give low values 0.994 | locus YAL021C, strain ccr4, hits give low values 0.965 | locus YAL026C, strain drs2, hits give low values 0.974 | locus YAL030W, strain snc1, hits give low values 0.981 | locus YBL061C, strain skt5, hits give low values 1 | locus YBR009C, strain hhf1, hits give low values 1.01 | locus YBR021W, strain FUR4, hits give low values 0.981 | locus YBR023C, strain chs3, hits give low values 0.979 | locus YBR171W, strain sec66, hits give low values 1 | locus YBR229C, strain ROT2, hits give low values 0.991 | locus YBR231C, strain swc5, hits give low values 0.987 | locus YBR279W, strain paf1, hits give low values 0.965 | locus YCL011C, strain gbp2, hits give low values 0.97 | locus YCL016C, strain dcc1, hits give low values 0.94 | locus YCL029C, strain bik1, hits give low values 1.03 | locus YCL069W, strain vba3, hits give low values 1.01 | locus YCR088W, strain abp1, hits give low values 0.999 | locus YDL005C, strain med2, hits give low values 0.98 | locus YDL035C, strain GPR1, hits give low values 0.979 | locus YDL040C, strain nat1, hits give low values 0.992 | locus YDL074C, strain BRE1, hits give low values 0.952 | locus YDL101C, strain DUN1, hits give low values 1.01 | locus YDL134C, strain PPH21, hits give low values 1 | locus YDL185W, strain tfp1, hits give low values 1.02 | locus YDL192W, strain arf1, hits give low values 1.03 | locus YDR001C, strain nth1, hits give low values 0.984 | locus YDR069C, strain doa4, hits give low values 0.963 | locus YDR101C, strain arx1, hits give low values 1 | locus YDR137W, strain rgp1, hits give low values 1.04 | locus YDR150W, strain NUM1, hits give low values 1 | locus YDR159W, strain sac3, hits give low values 0.968 | locus YDR162C, strain NBP2, hits give low values 0.991 | locus YDR195W, strain ref2 0.972 | locus YDR297W, strain sur2, hits give low values 0.984 | locus YDR318W, strain mcm21, hits give low values 1.01 | locus YDR334W, strain swr1, hits give low values 0.972 | locus YDR335W, strain msn5, hits give low values 0.993 | locus YDR388W, hits give low values 1.01 | locus YDR392W, strain spt3, hits give low values 0.784 | locus YDR502C, strain sam2, hits give low values 0.996 | locus YEL003W, strain gim4, hits give low values 0.977 | locus YEL037C, strain rad23, hits give low values 1 | locus YEL061C, strain CIN8 (second series), hits give low values 0.987 | locus YEL061C, strain CIN8, hits give low values 0.999 | locus YER015W, strain faa2, hits give low values 0.97 | locus YER016W, strain bim1, hits give low values 1 | locus YER110C, hits give low values 1.02 | locus YER111C, strain swi4, hits give low values 0.996 | locus YER155C, strain BEM2 (second series), hits give low values 0.931 | locus YER155C, strain BEM2, hits give low values 1.02 | locus YER167W, strain BCK2, hits give low values 0.987 | locus YFR010W, strain ubp6, hits give low values 1.01 | locus YGL078C, strain dbp3, hits give low values 1 | locus YGL086W, strain mad1, hits give low values 0.998 | locus YGL167C, strain pmr1, hits give low values 0.991 | locus YGL173C, strain kem1, hits give low values 0.983 | locus YGL227W, strain vid30, hits give low values 0.979 | locus YGL240W, strain doc1, hits give low values 0.957 | locus YGL248W, strain PDE1, hits give low values 1 | locus YGL253W, strain hxk2, hits give low values 1.01 | locus YGR078C, strain PAC10, hits give low values 0.975 | locus YGR135W, strain pre9, hits give low values 1.03 | locus YGR229C, strain SMI1, hits give low values 0.964 | locus YGR252W, strain gcn5, hits give low values 0.929 | locus YHR013C, strain ard1, hits give low values 0.92 | locus YHR027C, strain rpn1, hits give low values 0.953 | locus YHR030C, strain SLT2, hits give low values 1 and 0.982 | locus YHR079C, strain IRE1 (second series), hits give low values 1.01 | locus YHR079C, strain IRE1, hits give low values 0.978 | locus YHR094C, strain hxt1, hits give low values 1.02 | locus YHR129C, strain ARP1, hits give low values 1.01 | locus YHR142W, strain chs7, hits give low values 0.986 | locus YHR200W, strain rpn10, hits give low values 0.998 | locus YIL066C, strain RNR3, hits give low values 0.986 | locus YIL073C, strain SPO22, hits give low values 1.06 | locus YIL125W, strain kgd1, hits give low values 1 | locus YIR030C, strain dcg1, hits give low values 1.01 | locus YJL092W, strain hpr5, hits give low values 0.976 | locus YJL095W, strain BCK1 (second series), hits give low values 0.965 | locus YJL095W, strain BCK1, hits give low values 0.996 and 0.977 | locus YJL115W, strain asf1, hits give low values 0.966 | locus YJL129C, strain trk1, hits give low values 0.971 | locus YJL134W, strain LCB3, hits give low values 0.999 | locus YJL154C, strain vps35, hits give low values 0.986 | locus YJL164C, strain tpk1, hits give low values 0.988 | locus YJL166W, strain qcr8, hits give low values 0.981 | locus YJL168C, strain set2, hits give low values 1.01 | locus YJL187C, strain SWE1 (second series), hits give low values 0.999 | locus YJR043C, strain POL32, hits give low values 0.967 | locus YJR066W, strain TOR1, hits give low values 0.949 | locus YJR075W, strain HOC1, hits give low values 0.983
